The values that follow come from PubChem BioAssay (NCATS).

Structures are written as SMILES. Results filed as inconclusive are left out. Values without a mark were called inactive. Calls of active or inactive are those of the source. Calls come from the whole dose curve; as a rule, active = well fitted curve in either direction with a large enough effect (not every such curve was filed as active); inconclusive = small, poorly fitted or top-dose-only effect, or another doubt; inactive = flat fitted curve, though single readings scatter.
% is set by controls: 0 for no effect and ±100 for the full control effect.

This experiment deals with Mitogen-activated protein kinase 10 (Mus musculus) (UniProt Q61831). Kind of experiment: JNK3 AlphaScreen Assay (AID 530).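 Note: kinase came from lysate of stimulated human HepG2 cells.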 The following applies: JNK3 lysate, c-Jun phosphorylation; series mostly up to 57.1 µM; activity change, negative = inhibition: at the top concentration. From the text:
NIH Chemical Genomics Center [NCGC]
NIH Molecular Libraries Screening Centers Network [MLSCN]
The c-jun N-terminal kinase (JNK) family are serine/threonine protein kinases that phosphorylate c-jun, a component of the transcription factor […] (AP-1). JNK kinases are members of the mitogen-activated protein kinase family including the extracellular regulated kinases and p38 kinases. Three JNK genes (JNK 1, 2, and 3) have been identified in humans so far. JNK1 and JNK2 have a broad distribution and JNK3 is primarily found in neuronal tissues and cardiac myocytes.
JNK3 has been under consideration as a target for the treatment of neurodegenerative disorders. […] JNK pathway is also involved in pathological process in a mouse model of Parkinson's disease (Xia et al., 2001).
Given these potential tissue distributions and links to neuroprotection, JNK3 inhibitors should provide useful investigational tools to study the role of this kinase in several diseases including, arthritis, stroke, myocardial infarction, ischemic injury and Parkinson's disease.
A homogeneous AlphaScreen is developed to measure the activity of JNK3. AlphaScreen is a two bead-based proximity-dependent chemical energy transfer luminescent assay platform. The phosphorylation of a biotinylated c-jun substrate by JNK3 can be detected with an antibody raised against phosphorylated c-jun. This process brings streptavidin donor beads and Protein-A acceptor beads to within a proximity range of <200 nm, and subsequently lead a chemical luminescent reaction upon exciting donor beads with 680 nm laser excitation light. Inhibition of JNK3 activity by small molecules and subsequent decrease in the antibody binding to biotinylated c-jun could attenuate or abolish this chemical luminescent reaction.
Yang DD, Kuan CY, Whitmarsh AJ, Rincon M, Zheng TS, Davis RJ, Rakic P and Flavell RA (1997) Absence of excitotoxicity-induced apoptosis in the hippocampus of mice lacking the Jnk3 gene. Nature 389:865-870. [PMID: 9349820]
Herdegen T, Claret FX, Kallunki T, Martin-Villalba A, Winter C, Hunter T, and Karin M (1998) Lasting N-terminal phosphorylation of c-Jun and activation of c-Jun N-terminal kinases after neuronal injury. J.Neurosci. 18:5124-5135. [PMID: 9651196]
Xia XG, Harding T, Weller M, Bieneman A, Uney JB and Schulz JB (2001) Gene transfer of the JNK interacting protein-1 protects dopaminergic neurons in the MPTP model of Parkinson's disease. Proc.Natl.Acad.Sci.U.S.A. 98:10433-10438.
NCGC Assay Protocol Summary:
GST-cJun (1-79) (Stratagene, La Jolla CA, #205145) was biotnylated by PerkinElmer (PerkinElmer-BioSignalInc. Montreal, Canada) and was detectable by the streptavidin Donor beads. Anti-(phospho)cJun (Ser73) antibody was from UpState (Charlottesvilles, VA, #06-659). JNK3-containing lysates were generated from HepG2 cells and pre-activated by interleukin1-beta and tumor necrosis factor alpha. All reagents were stored at -20 C before using. Phosphorylated biotinylated-GST-cJun was recognized by Anti-(phospho)cJun (Ser73) antibody and this process brings acceptor and donor beads together. Therefore JNK3 phosphorylation of cJun can be measured by Alpha reading by EnVision (PerkinElmer, Boston, MA).
The composition of kinase buffer was (in mM) 20 tris- HCl (pH 7.6) 10 MgCl2, 1 DTT, and 0.1 Na3VO4 and 0.01% Tween-20. Beads were diluted in detection buffer containing (in mM) 20 tris-HCl (pH 7.7), 20 NaCl and 80 EDTA and 0.3% BSA. The assay was performed at room temperature. All compounds were screened as titrations from 0.6 nM to 46 uM final concentration. The assay was performed in 1536-well format (white solid bottom and untreated) as follows:
Sequence,Parameter,Value,Description
1,Reagent,3 uL,Biotin-GST-cJun, Anti-(phospho)cJun and pre-activated JNK3-containing lysates
2,Compound,23 nL,Final concentration was 0.6nM to 46uM
3,Time,15 minutes,Room Temperature
4,Reagent,1 uL,ATP final concentration 10uM
6,Reagent,0.5 uL,2ng/well bead mixture
[…]
Background: Alpha assays give light when donor and acceptor beads are brought close together.
For `OC[C@@H](O)COc1cccc2ccccc12`, the “activity change, negative = inhibition” value is -16.2%. As to `C[C@H](N)C(=O)O`, the “activity change, negative = inhibition” value was -14.7%.

Take `CCS(=O)(=O)N(C)[C@@H]1c2cc(C#N)ccc2OC(C)(C)[C@H]1O`: the Potency result was “inactive”.

Take `COC(=O)[C@@H]1[C@@H]2C[C@H]3c4[nH]c5ccccc5c4CCN3C[C@@H]2CC[C@@H]1O`: the Potency entry is “inactive”. Turning to `CC1(C)CO[C@H](CC(=O)O)CN1`, the “activity change, negative = inhibition” value was -12.6%.

As to `COc1cccc(CNc2ccc3nc(-c4ccc(N)cc4)c(OC)n3n2)c1`, the “activity change, negative = inhibition” value was -5.64%. Take `CC(C)Oc1cccc(-n2c(CCc3c[nH]c4ccc(Br)cc34)nc3ccccc3c2=O)c1`: the “activity change, negative = inhibition” value was -17.5%. For the molecule `COc1ccc2[nH]c(I)c(CCNC(C)=O)c2c1`, the Potency result is “inactive”. `O=C1CC2(CCCC2)CC(=O)N1CCCCNC[C@H]1COc2ccccc2O1`: the “activity change, negative = inhibition” value is -1.29%. As to `N#CC(=C(/N)Sc1ccccc1N)/C(C#N)=C(/N)Sc1ccccc1N`, the “activity change, negative = inhibition” value is 31.6%. As to `C[C@@H]1c2ccccc2CN1CC1=NCCN1`, the “activity change, negative = inhibition” value was -7.92%. Same read-out and setting: under `Clc1cccc(Nc2nnc(-c3ccccc3)c3ccccc23)c1` stands 7.27%; under `CCC(=O)N[C@@H]1CCc2cccc(OC)c2C1`, 7.13%. On to `COc1ccc([N+](=O)[O-])c2c1CCN2C(=O)CC[C@H](N)C(=O)O`, for which the “activity change, negative = inhibition” value was 19.5%. `CN(C)CCCSC(=N)N`: the Potency entry was “inactive”. `C[C@@H](CCCCC(=O)Nc1ccc(C(F)(F)F)cc1)NCCc1cnc[nH]1`: the “activity change, negative = inhibition” value was -17.4%.

With `Cc1cccc(C)c1NC(=O)C[N+](C)(C)C`, the Potency result was “inactive”. For `CCCCC#Cc1nc(NC)c2ncn([C@@H]3O[C@@H](CO)[C@H](O)[C@H]3O)c2n1`, the “activity change, negative = inhibition” value is -10.6%. Regarding `CC(C)[C@@H]1[C@H]2CC[C@H](C2)[C@H]1N`, the Potency result is “inactive”. Turning to `CCOC(=O)C1=C(C)NC(c2ccccc2)=C(C(=O)OCc2ccc([N+](=O)[O-])cc2)[C@@H]1C#Cc1ccccc1`, the “activity change, negative = inhibition” value is 3.83%. On the same count and under the same terms, under `c1cc2c(cc1C1CCCCC1)c1c3n2CCN[C@H]3CCC1` stands -12.3%; under `NC(N)=Nc1ccc(Cl)cc1`, -13.5%; under `NCCC[C@@H](N)C(=O)O`, 6.02% [at 11.4 µM]. Take `CCCCCCCCCCCCCCC[C@@H](O)[C@@H](N)CO`: the “activity change, negative = inhibition” value is 8.2%. The same measure, in the same setting: under `CC(=O)O[C@H](CC(=O)O)C[N+](C)(C)C` stands -2.69%. For `Cc1cc(C(=O)O)ccc1[C@H](N)C(=O)O`, the “activity change, negative = inhibition” value was 20.7%. `CC(N)=NCc1cccc(CN)c1`: the Potency result was “inactive”. For `COc1ccccc1N1CCN(CCN2C(=O)c3ccccc3C(C)(C)C2=O)CC1`, the “activity change, negative = inhibition” value is -21.6%. For `CC[C@]1(O)C[C@@H]2CN(CCc3c([nH]c4ccccc34)[C@](C(=O)OC)(c3cc4c(cc3OC)N(C)[C@H]3[C@](O)(C(=O)OC)[C@@H](C(=O)OC)[C@@]5(CC)C=CCN6CC[C@@]43[C@@H]65)C2)C1`, the “activity change, negative = inhibition” value is 6.82%.

Consider `CN(CC[C@@H](Oc1ccc(-c2ccccc2)cc1)c1ccc(F)cc1)CC(=O)O`, for which the “activity change, negative = inhibition” value is -20.5%. For `CCC(C)(C)N=C(NC#N)Nc1cccnc1`, the “activity change, negative = inhibition” value is 7.77%. As to `N=C(N)SCCc1ccc(OCc2ccc([N+](=O)[O-])cc2)cc1`, the “activity change, negative = inhibition” value was 16.4%. Turning to `COc1ccc(C(OCCN2CCC[C@@H](C(=O)O)C2)(c2ccc(OC)cc2)c2ccc(OC)cc2)cc1`, the “activity change, negative = inhibition” value was 2.22%. `O=C(O)/C=C1\CCCc2ccccc2[C@H]1O`: the “activity change, negative = inhibition” value is -25.1%. On to `NC(=O)C[C@H](NC(=O)Cc1ccc(O)cc1O)C(=O)O`, for which the “activity change, negative = inhibition” value was -13.2%.

On to `NCCOB(c1ccccc1)c1ccccc1`, for which the “activity change, negative = inhibition” value was -12.4%. Regarding `CC(C)C[C@H]1C(=O)N2CCC[C@@H]2[C@]2(O)O[C@](NC(=O)[C@@H]3C=C4c5cccc6[nH]c(Br)c(c56)C[C@H]4N(C)C3)(C(C)C)C(=O)N12`, the “activity change, negative = inhibition” value is -36.1%. Regarding `O=C(O)COc1cccc(-c2ocnc2-c2nc(-c3ccccc3)c(-c3ccccc3)o2)c1`, the “activity change, negative = inhibition” value is -1.85%. For `NCCCNCCCCN(CCCN)/[N+]([O-])=N/O`, the “activity change, negative = inhibition” value was 28.6%.

Regarding `CC(=O)[C@H](CC(C)C)NC(=O)[C@@H](CC(C)C)NC(=O)[C@H](CC(C)C)NC(=O)OCc1ccccc1`, the “activity change, negative = inhibition” value was -15%.
